The record followed here is PubChem BioAssay.

Calls of active or inactive are those of the source.

The nature of assay [1]: binders of probe aFSTL3 on microarray, primary screen, stem cell growth factor project, biochemical, small-molecule microarray, fluorescence 635/667 (AID 1064).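 Further: measures binding of the biotinylated anti-FSTL3 antibody to printed compounds.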 The note with it: higher = more signal.
The nature of assay [2]: binders from COS7 lysate, DM2A8 probe, primary screen, torsin A project, cell lysate, small-molecule microarray, fluorescence 635/667 (AID 1065). The note with it: higher = more signal, COS7 lysate expressing mutant human TOR1A.
A short description of assay [3]: binders of probe aFGF2 on microarray, primary screen, stem cell growth factor project, biochemical, small-molecule microarray, fluorescence 635/667 (AID 1067).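 Further: measures binding of biotinylated aFGF2 protein to printed compounds on slides; z-score merges feature fluorescence and signal-to-noise across triplicate slides.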 Particulars: higher = more signal.
Assay [4] is described as follows: binders of probe aFGF10 on microarray, primary screen, stem cell growth factor project, biochemical, small-molecule microarray, fluorescence 635/667 (AID 1071).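 Further: score merges 667 nm spot intensity and signal to noise from triplicate slides.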 Particulars: higher = more signal.
The target of assay [5] is Neurogenic locus notch homolog protein 2 (Homo sapiens) (UniProt Q04721). Description: Notch2 binders on small-molecule microarrays, primary screen, biochemical, small-molecule microarray, 635 nm fluorescence, stem cell growth factors (AID 1073). The note with it: Notch2 binding, higher = more signal.
Assay [6] has as its target Pro-neuregulin-1, membrane-bound isoform (Homo sapiens) (UniProt Q02297). The assay can be described thus: NRG1 binders on small-molecule microarrays, primary screen, psychiatric disease protein project, biochemical, small-molecule microarray, fluorescence 635/667 (AID 1075).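 Further: score combines 667 nm spot fluorescence with signal to noise.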 Particulars: NRG1 binding, 635 nm fluorescence, higher = more signal.
Assay [7] deals with Neuregulin-1 EGF-like domain. Description: binders of neuregulin-1 EGF-like domain, primary screen, biochemical, small-molecule microarray, 635 nm fluorescence (AID 1081).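 Further: binding of the protein to compounds printed on small-molecule microarray slides.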 The note with it: small-molecule microarray binding, higher = more signal.
Assay [8] can be described thus: FRG1 promoter luciferase signal modulators, primary screen, FRG1 inhibition for FSHD, cell-based, C2C12 myotubes, firefly/Renilla luciferase, luminescence (AID 1084). Particulars: higher = more signal, called active from +8 up or from −8 down.
Assay [9] can be described thus: binders of probe aFST on microarray, primary screen, stem cell growth factor project, biochemical, small-molecule microarray, fluorescence 635/667 (AID 1086).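 Further: score merges 667 nm fluorescence with signal-to-noise of each printed compound spot.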 Particulars: higher = more signal.
A short description of assay [10]: binders of probe aHhip on microarray, primary screen, stem cell growth factor project, biochemical, small-molecule microarray, fluorescence 635/667 (AID 1087).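 Further: score merges spot fluorescence at 667nm with spot signal to noise ratio.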 Particulars: higher = more signal.
Assay [11] relates to PRMT1 (protein arginine N-methyltransferase 1). Description: PRMT1 binders on small-molecule microarrays, primary screen, biochemical, small-molecule microarray, 635 nm fluorescence (AID 1088).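 Further: binding of Prmt1 protein to compounds spotted on small-molecule microarray slides.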 Particulars: small-molecule microarray binding, higher = more signal.
The nature of assay [12]: yeast growth modulation, basal conditions, primary screen, YJM789 clinical isolate, OD600, 24 h (AID 1089).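 Further: growth of clinical yeast isolate S. cerevisiae YJM 789 seeded 1000 cells per well; test concentration not given here.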 Particulars: S. cerevisiae YJM789 growth, higher = more signal, called active from +8 up or from −8 down.
A short description of assay [13]: fission yeast growth modulation, primary screen, strain 972, OD600, 24 h, no modulator (AID 1090).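 Further: basal condition with compound alone and no growth modifier present; test concentration not given here.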 Particulars: S. pombe 972 growth, higher = more signal, called active from +8 up or from −8 down.
Assay [14] in a line: S. cerevisiae growth modulation with rapamycin, primary screen, strain BY4716, OD600, 96 h (AID 1091). Further: test concentration not given here. Particulars: higher = more signal, called active from +8 up or from −8 down.
Assay [15] concerns the target Torsin-1A-interacting protein 2 (Homo sapiens) (UniProt Q8NFQ8). The assay can be described thus: LULL1 binders on small-molecule microarray, primary screen, cell lysate, human LULL1 lysate, 635/667 nm fluorescence (AID 1092).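 Further: probe is lysate of COS7 cells overexpressing human LULL1; score merges per-feature 667 nm fluorescence with signal-to-noise.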 The note with it: hLULL1 lysate binding, 635 nm fluorescence, higher = more signal.
Assay [16] is described as follows: E. coli growth modulation, two-sided OD650, primary screen, E. coli filamentation project, strain DRC41, 24 h (AID 1093).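 Further: MC1000 strain lacking acrAB efflux and sulA so SOS filamentation is blocked; test concentration not given here.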 The note with it: OD650, 24 h, higher = more signal, called active from +8 up or from −8 down.
A short description of assay [17]: small-molecule microarray binders of probe aLefty2, primary screen, biochemical, biotinylated probe, 635/667 nm fluorescence (AID 1094).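 Further: score merges spot fluorescence near 667 nm with spot signal-to-noise ratio.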 The note with it: higher = more signal.
Assay [18] concerns Noggin (protein binding on small-molecule microarray). Description: Noggin binders on small-molecule microarray, primary screen, biochemical, 635/667 nm fluorescence (AID 1095).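 Further: score merges 667 nm feature fluorescence with signal to noise over triplicate slides.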 Particulars: 635 nm fluorescence, higher = more signal.
The target of assay [19] is Neurogenic locus notch homolog protein 3 (Homo sapiens) (UniProt Q9UM47). Description: NOTCH3 binders on small-molecule microarray, primary screen, biochemical, 635/667 nm fluorescence (AID 1096). Particulars: NOTCH3 binding, 635 nm fluorescence, higher = more signal.
Chain of Neurogenic locus notch homolog protein 3 (Homo sapiens) (Q9UM47 whole entry, looked up): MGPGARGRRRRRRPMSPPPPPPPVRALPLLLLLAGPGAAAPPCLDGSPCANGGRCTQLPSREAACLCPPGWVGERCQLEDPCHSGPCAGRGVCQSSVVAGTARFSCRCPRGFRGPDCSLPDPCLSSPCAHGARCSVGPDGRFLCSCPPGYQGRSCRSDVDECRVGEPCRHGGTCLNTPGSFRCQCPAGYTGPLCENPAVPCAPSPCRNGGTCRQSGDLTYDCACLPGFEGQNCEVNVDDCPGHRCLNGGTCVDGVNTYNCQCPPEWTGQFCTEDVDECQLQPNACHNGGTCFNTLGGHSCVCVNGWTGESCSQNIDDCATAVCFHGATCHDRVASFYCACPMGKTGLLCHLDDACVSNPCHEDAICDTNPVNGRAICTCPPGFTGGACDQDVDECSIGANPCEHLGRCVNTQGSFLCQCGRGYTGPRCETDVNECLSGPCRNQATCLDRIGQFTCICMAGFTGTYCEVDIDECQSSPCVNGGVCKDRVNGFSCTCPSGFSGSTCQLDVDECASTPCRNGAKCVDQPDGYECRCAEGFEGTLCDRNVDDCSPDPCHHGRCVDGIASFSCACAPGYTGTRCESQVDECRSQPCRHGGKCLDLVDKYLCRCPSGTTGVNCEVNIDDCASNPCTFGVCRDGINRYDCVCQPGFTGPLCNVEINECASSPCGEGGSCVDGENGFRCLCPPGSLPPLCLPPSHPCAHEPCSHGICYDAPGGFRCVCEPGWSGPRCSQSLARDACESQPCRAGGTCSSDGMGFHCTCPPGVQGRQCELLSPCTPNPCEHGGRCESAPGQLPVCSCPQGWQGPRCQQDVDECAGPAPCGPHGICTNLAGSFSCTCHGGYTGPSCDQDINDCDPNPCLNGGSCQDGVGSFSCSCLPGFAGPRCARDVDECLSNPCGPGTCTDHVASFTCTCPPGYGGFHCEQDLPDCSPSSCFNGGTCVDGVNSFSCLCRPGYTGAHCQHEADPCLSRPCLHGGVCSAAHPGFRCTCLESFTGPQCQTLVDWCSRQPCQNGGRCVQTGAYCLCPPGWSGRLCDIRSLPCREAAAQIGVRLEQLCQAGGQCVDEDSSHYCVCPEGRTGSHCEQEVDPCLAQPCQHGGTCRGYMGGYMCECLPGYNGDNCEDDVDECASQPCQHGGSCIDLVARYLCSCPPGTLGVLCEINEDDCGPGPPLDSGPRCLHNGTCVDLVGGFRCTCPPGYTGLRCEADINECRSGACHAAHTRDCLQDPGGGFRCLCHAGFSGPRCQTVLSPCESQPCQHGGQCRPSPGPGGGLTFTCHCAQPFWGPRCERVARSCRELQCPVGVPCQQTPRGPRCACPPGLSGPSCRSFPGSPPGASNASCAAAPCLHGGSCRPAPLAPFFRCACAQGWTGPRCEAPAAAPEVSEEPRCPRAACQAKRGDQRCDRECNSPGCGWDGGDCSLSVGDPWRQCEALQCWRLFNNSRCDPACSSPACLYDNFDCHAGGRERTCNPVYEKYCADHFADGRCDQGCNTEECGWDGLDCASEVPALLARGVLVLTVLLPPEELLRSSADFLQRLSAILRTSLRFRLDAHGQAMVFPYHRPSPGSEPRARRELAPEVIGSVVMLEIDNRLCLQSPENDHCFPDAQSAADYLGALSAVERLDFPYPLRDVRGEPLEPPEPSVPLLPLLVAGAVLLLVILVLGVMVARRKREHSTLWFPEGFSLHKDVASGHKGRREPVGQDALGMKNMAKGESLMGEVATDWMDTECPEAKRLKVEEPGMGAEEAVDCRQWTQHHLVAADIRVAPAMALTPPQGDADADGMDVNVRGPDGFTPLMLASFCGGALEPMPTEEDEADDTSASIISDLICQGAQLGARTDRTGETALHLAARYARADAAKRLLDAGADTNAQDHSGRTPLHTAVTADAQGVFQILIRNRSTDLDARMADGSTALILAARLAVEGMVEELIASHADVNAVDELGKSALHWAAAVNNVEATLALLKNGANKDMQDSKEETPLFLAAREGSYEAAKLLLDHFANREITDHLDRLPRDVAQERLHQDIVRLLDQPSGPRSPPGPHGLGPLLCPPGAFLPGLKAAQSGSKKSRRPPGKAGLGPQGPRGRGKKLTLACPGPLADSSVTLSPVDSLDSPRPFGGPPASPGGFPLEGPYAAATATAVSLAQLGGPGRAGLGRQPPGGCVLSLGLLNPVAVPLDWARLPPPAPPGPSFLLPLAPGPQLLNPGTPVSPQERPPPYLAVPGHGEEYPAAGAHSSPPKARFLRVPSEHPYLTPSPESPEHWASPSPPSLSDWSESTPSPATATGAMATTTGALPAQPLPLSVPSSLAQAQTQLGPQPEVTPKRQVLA
A short description of assay [20]: small-molecule microarray binders of probe aEGFR, primary screen, biochemical, biotinylated probe, 635/667 nm fluorescence (AID 1097).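 Further: probe is a biotinylated anti-EGFR antibody binding compounds printed on slides; score combines fluorescence near 667 nm and signal to noise of each spot.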 Particulars: higher = more signal.

Chain of Pro-neuregulin-1, membrane-bound isoform (Homo sapiens) (Q02297 whole entry, looked up, the tested form may be a part, canonical isoform): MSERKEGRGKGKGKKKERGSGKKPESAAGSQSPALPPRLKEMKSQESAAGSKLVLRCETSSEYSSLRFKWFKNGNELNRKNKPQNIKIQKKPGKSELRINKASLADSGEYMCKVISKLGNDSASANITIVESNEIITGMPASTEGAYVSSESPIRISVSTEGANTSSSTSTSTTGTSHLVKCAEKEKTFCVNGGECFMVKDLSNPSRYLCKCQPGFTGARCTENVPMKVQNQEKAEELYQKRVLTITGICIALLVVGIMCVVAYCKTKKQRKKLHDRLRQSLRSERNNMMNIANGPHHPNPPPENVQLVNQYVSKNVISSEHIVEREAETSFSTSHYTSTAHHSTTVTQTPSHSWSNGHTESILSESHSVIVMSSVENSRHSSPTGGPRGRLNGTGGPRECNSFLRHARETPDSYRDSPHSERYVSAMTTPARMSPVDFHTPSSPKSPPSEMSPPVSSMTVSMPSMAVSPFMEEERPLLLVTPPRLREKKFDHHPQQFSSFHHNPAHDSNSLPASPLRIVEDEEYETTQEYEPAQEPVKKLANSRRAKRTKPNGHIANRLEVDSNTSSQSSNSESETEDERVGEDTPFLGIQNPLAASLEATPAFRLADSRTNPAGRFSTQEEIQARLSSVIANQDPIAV
Chain of Torsin-1A-interacting protein 2 (Homo sapiens) (Q8NFQ8 whole entry, looked up): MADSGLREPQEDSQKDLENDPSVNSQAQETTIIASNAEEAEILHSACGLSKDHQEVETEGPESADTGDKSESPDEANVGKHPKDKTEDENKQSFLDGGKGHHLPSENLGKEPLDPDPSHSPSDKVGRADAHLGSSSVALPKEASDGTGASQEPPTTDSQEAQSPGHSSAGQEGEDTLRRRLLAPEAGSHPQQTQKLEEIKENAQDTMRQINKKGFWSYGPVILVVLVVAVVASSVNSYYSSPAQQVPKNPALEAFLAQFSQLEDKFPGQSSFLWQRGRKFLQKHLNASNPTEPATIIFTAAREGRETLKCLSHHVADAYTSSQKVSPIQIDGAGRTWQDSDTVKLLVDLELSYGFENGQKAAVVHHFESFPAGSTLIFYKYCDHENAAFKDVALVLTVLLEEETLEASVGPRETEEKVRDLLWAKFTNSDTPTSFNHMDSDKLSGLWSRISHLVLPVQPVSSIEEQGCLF

Regarding `C=CCNC(=O)[C@@H]1[C@H]2C(=O)O[C@H](c3ccccc3)[C@H](c3ccccc3)N2[C@H](c2ccc(O)cc2)[C@@]12C(=O)Nc1ccc(C#CCNC(N)=O)cc12`, the composite z-score was 0.0358 in [1]; 0.135 in assay [2]; -0.114 in [3]; -0.172 in assay [4]; -0.383 in assay [5]; 0.623 in assay [6]. Moreover, the composite z-score in [7] is -0.0033; in assay [9], -0.633; in [10] it was -0.226; in assay [11], 0.575; in [15] it was 2.13; in assay [17], -0.117. For the same compound, the composite z-score in assay [18] was 0.385; in assay [19], 0.0332; in assay [20], -0.172. The z-score in assay [8] is 1.57 (inactive); in assay [12], -0.358 (inactive); in [13] it was 0.112 (inactive); in [14], 1.69 (inactive); in assay [16] it was -1.11 (inactive).

As for `COc1ccc([Si](C)(C)[C@H]2[C@H](CCO)O[C@@]3(C(=O)N(Cc4ccc(N(C=O)c5ccccc5)cc4)c4ccccc43)[C@@H]2C)cc1`, the composite z-score was -0.151 in assay [1]; -0.177 in assay [2]; -0.0602 in assay [3]; 0.143 in assay [4]; -0.285 in assay [5]; 0.799 in assay [6]. Further, the composite z-score is 0.606 in assay [7]; -0.267 in assay [9]; -0.249 in assay [10]; 0.258 in assay [11]; 1.12 in assay [15]; -0.107 in assay [17]. Moreover, the composite z-score in [18] is 0.0352; in assay [19], 0.033; in assay [20], -0.162. Further, the z-score in [8] was -4.11 (inactive); in [12], 1.09 (inactive); in [13], 0.302 (inactive); in assay [14], 25.2 (active); in assay [16], 0.759 (inactive).

On to `NC(=O)NCC#Cc1ccc2c(c1)[C@]1(C(=O)N2)[C@H](C(N)=O)[C@H]2C(=O)O[C@H](c3ccccc3)[C@H](c3ccccc3)N2[C@@H]1c1ccc(O)cc1`, for which the composite z-score in [1] is 1.41; in [2] it was -0.0275; in assay [3], -0.0413; in [4], -0.166; in assay [5], -0.723; in assay [6] it was 1.14. Also, the composite z-score in assay [7] is -0.22; in [9] it was 0.752; in [10], 1.15; in [11], 0.317; in assay [15], 3.6; in [17], 0.411. For the same compound, the figures for the composite z-score in assay [18], in [19] and in [20] were 0.544, -0.382 and -0.413, respectively. The z-score was -0.0861 (inactive) in assay [8]; -0.989 (inactive) in assay [12]; -0.434 (inactive) in assay [13]; -0.07 (inactive) in assay [14]; 0.792 (inactive) in [16].
